Our source for the inhibition values is PubChem BioAssay AID488 (PCMD, 2006).

SMILES strings stand for the structures. In all, about 62,000 compounds went through this assay and about 40 (0.06%) were called active. Rule as the data show it: active = inhibition above about 22% (passing the limit was not always enough); inconclusive = no clear call, values can overlap the other calls. The sample as a whole holds a higher share of actives than the screen did.

In general, inhibition refers to the change of the read-out against control, counted positive when it falls.

The assay addresses Cathepsin B (Homo sapiens) (UniProt P07858). In words: human cathepsin B blockade, pooled library – biochemical, compound mixtures, AMC fluorescence, primary screen (AID 488).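 Also: 0% = enzyme without compound and 100% = no enzyme blank.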 As to conditions: Purified cathepsin B, AMC dipeptide fluorescence, hits give high values,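 ten-compound pools at 5 µM per compound and 50 µM total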.
As for `O=C(NCCN1CCOCC1)c1ccc2c(c1)ncn2C1CCCC1`, the inhibition is 2.62% (inactive).

Consider `CN(C)/C=C/c1c(C#N)c(=O)ncn1Cc1ccccc1`, for which the inhibition was 4.44% (inactive).

Turning to `O=c1c2c(nc3n1CCCCC3)sc1c(O)cccc12`, the inhibition was 5.69% (inactive).

For the compound `CCN(CC)S(=O)(=O)c1ccc2nc(COC(=O)c3n[nH]c4ccccc34)[nH]c2c1`, the inhibition was 3.42% (inactive).

On to `O=C(CC1Nc2ccccc2NC1=O)Nc1ccccc1` (stereo unspecified), for which the inhibition was 2.4% (inactive).

As for `CCc1ccc(-c2nnn(Cc3nc4ccccc4s3)n2)cc1`, the inhibition is 4.33% (inactive).

As to `COc1ccc(CC(=O)c2ccc(O)cc2O)cc1OC`, the inhibition is -2.36% (inactive).

On to `COC(=O)C1=C(C)NC(=O)NC1/C=C/c1ccccc1` (stereo unspecified), for which the inhibition was 4.12% (inactive).

In the case of `CC(=O)Nc1cc(C(=O)O)ccc1S(=O)(=O)c1ccc(Cl)cc1`, the inhibition is -0.3% (inactive).

Regarding `O=C(CCN1C(=O)C2C3C=CC(C3)C2C1=O)Nc1ccccc1F` (stereo unspecified), the inhibition is 1.56% (inactive).

With `COC(=O)c1c(NC(=O)CCN2CCOCC2)sc2c1CCCC2`, the inhibition is 3.41% (inactive).

`C=CCNC(=O)c1cc(-c2ccccc2O)on1`: the inhibition is -1.28% (inactive).

Consider `CCCC(CCC(=O)OC)(C(=O)OCC)c1csc(N)n1` (stereo unspecified), for which the inhibition was 6.54% (inactive).

Take `CCC(=O)N1CCc2cc(S(=O)(=O)NC(C(=O)N3CCc4ccccc4C3)C(C)C)ccc21` (stereo unspecified): the inhibition is 15.3% (inactive).

On to `COc1ccc(CCN2CNc3c(c(=O)n(C)c(=O)n3C)C2)cc1OC`, for which the inhibition was 0.085% (inactive).

For `C=CCn1c(SCc2csc(C)n2)nc2scc(-c3ccc(C)o3)c2c1=O`, the inhibition was 5.42% (inactive).

As for `O=C(Cn1cnc2c(cnn2-c2ccc(F)cc2)c1=O)NCCc1ccccc1`, the inhibition is -5.56% (inactive).

For the compound `CN1CCN(CC(=O)C23CC4CC(CC(C4)C2)C3)CC1`, the inhibition was -16% (inactive).

As for `COC(=O)COc1ccc(S(=O)(=O)Nc2ccc(NC(C)=O)cc2)cc1`, the inhibition was 0.2% (inactive).

On to `O=C(CN1CCOCC1)Nc1c2c(nc3c1CCC3)CCC2`, for which the inhibition was 0.235% (inactive).

Regarding `C=CCn1c(SCc2cc(C(=O)OC)c(C)o2)nnc1-c1ccncc1`, the inhibition is -5.06% (inactive).

In the case of `CCCc1nc(N)nc2c1C(=O)CC(C)(C)C2`, the inhibition is 3.17% (inactive).

Regarding `Cc1ccc2nc(NCCCNC(=O)c3cnccn3)c(C#N)cc2c1`, the inhibition was 1.1% (inactive).

In the case of `Cc1nnc(SCC(=O)NCc2ccccc2)s1`, the inhibition was -1.96% (inactive).

For `COc1ccccc1C(=O)C(O)c1ccccc1OC` (stereo unspecified), the inhibition is 1.43% (inactive).

On to `CCCC(=O)C1=C(N(C)c2ccccc2)CC(C)(C)C(C(=O)OC)C1=O` (stereo unspecified), for which the inhibition was 6.7% (inactive).

Turning to `Cc1nc2nc[nH]n2c(=O)c1NC(=O)c1cccc(OCC(C)C)c1`, the inhibition was 0.08% (inactive).

With `Cc1ccc(Cn2nnc3c(=O)n(CC(=O)N4CCCCC4)cnc32)cc1`, the inhibition is -4.83% (inactive).

For the compound `CCOC(=O)C1=C(C)N=c2s/c(=C\C(=O)OC)c(=O)n2C1c1ccc(OC)cc1` (stereo unspecified), the inhibition is 4.36% (inactive).

`CC1CCCN(Cc2nc3c(c(=O)n(C)c(=O)n3C)n2Cc2cccc3ccccc23)C1` (stereo unspecified): the inhibition was 1.14% (inactive).

As to `CCCNc1ncnc2sc(C)c(C)c12`, the inhibition was 2.56% (inactive).

Consider `Cc1c(C(=O)Nc2ccccc2Cl)oc2ccc(S(=O)(=O)N3CCC4(CC3)OCCO4)cc12`, for which the inhibition is 6.83% (inactive).

In the case of `COC(=O)C1C(=O)CC(C)(O)C(C(=O)OC)C1c1ccc2c(c1)OCO2` (stereo unspecified), the inhibition was 1.84% (inactive).

Take `Cc1ccc(S(=O)(=O)N(C)CC(=O)N2CCc3ccccc32)cc1`: the inhibition is -2.02% (inactive).

As for `C=C1c2cc(CC)ccc2NC(=O)N1c1ccc(C)cc1`, the inhibition is 5.66% (inactive).

Regarding `COC(=O)C1=C(N)Oc2cc(C)oc(=O)c2C1c1cccnc1` (stereo unspecified), the inhibition was 1.64% (inactive).

On to `Cc1cccc(NC(=O)C2CCN(S(=O)(=O)c3cccc4cccnc34)CC2)c1`, for which the inhibition was 4.24% (inactive).

Take `CS(=O)(=O)c1ccc2nc(NC(=O)C3C4C=CC(C4)C3C(=O)O)sc2c1` (stereo unspecified): the inhibition is 0.27% (inactive).

For `O=C(NCc1ccco1)c1cc(-c2cccnc2)nc2ccc(Cl)cc12`, the inhibition is -4.83% (inactive).

Consider `Cc1ccc(C)c(S(=O)(=O)n2cnc3ccccc32)c1`, for which the inhibition is -4.15% (inactive).

As to `CCN(CC)C(=O)c1sc(NC(=O)c2ccco2)c(C#N)c1C`, the inhibition is 7.73% (inactive).

Consider `CC(c1nnc(SCC(=O)Nc2sccc2C#N)n1-c1ccc(Cl)cc1)N(C)C` (stereo unspecified), for which the inhibition is 5.86% (inactive).

For the compound `COC(=O)c1ccc(CSc2nncn2C)cc1`, the inhibition is 6.61% (inactive).

For the compound `O=C(Cn1c(-c2cncs2)nc2ccccc21)NC1CCCC1`, the inhibition is 1.92% (inactive).

Turning to `CSCCC(NC(=O)c1ccc(=O)n(C)n1)c1nc2ccccc2[nH]1` (stereo unspecified), the inhibition was -2.06% (inactive).

Turning to `N#Cc1cccc(CSc2nnc(CCCO)n2-c2ccccc2)c1`, the inhibition was 22% (inactive).

`O=C(Cn1cnc2c(cnn2-c2ccccc2)c1=O)NCc1ccccc1`: the inhibition is -0.45% (inactive).

Consider `CCOC(=O)Cc1csc(NC(=O)CN(C)S(=O)(=O)c2ccc3c(c2)CCC(=O)N3)n1`, for which the inhibition is 3.69% (inactive).

With `Cn1c(=O)n(C)c2cc(CNc3ccc(N4CCOCC4)c(C(=O)O)c3)ccc21`, the inhibition is -0.23% (inactive).

As to `CCCCN(CC)C(=O)CN(C)S(=O)(=O)c1cccc2nsnc12`, the inhibition was 0.445% (inactive).

For `CCCC(=O)N1c2ccccc2NC2=C(C(=O)CCC2)C1c1ccc(F)cc1` (stereo unspecified), the inhibition was 4.79% (inactive).

For the compound `CC(C)c1ccc(NS(=O)(=O)c2cn(C)c(=O)n(C)c2=O)cc1`, the inhibition was 3.38% (inactive).

Turning to `COc1cc(=O)[nH]c(=O)n1C(=O)Cc1ccccc1`, the inhibition was 3.21% (inactive).

In the case of `COc1ccc(OC)c(CNC(=O)CCc2nc(-c3cccs3)no2)c1`, the inhibition is -0.11% (inactive).

On to `CC(=O)c1cc(-c2ccccc2)[nH]c1N1CCCC1`, for which the inhibition is 2.3% (inactive).

On to `CC1CCC(NC(=O)c2ccc(N3CCCC3=O)cc2)CC1` (stereo unspecified), for which the inhibition is -4.06% (inactive).

For `CCOC(=O)N1CCC(C(N)=O)CC1`, the inhibition was 7.54% (inactive).

Turning to `CC(C)C(c1nnnn1Cc1ccccc1)N1CCC(C(N)=O)CC1` (stereo unspecified), the inhibition is -1.51% (inactive).

In the case of `Cc1ccccc1-c1nc(CS(=O)(=O)CC(=O)N2CCc3ccccc3C2)c(C)o1`, the inhibition was 4.15% (inactive).

As to `O=C(COc1ccc(F)cc1)N(CC1=CCS(=O)(=O)C1)c1ccccc1`, the inhibition is -3.79% (inactive).

As to `O=C(NCc1ccccn1)c1c(O)c2c([nH]c1=O)CCCC2`, the inhibition is 4.33% (inactive).

Regarding `COc1ccc(S(=O)(=O)N2CCCCC2)cc1Br`, the inhibition was 2.55% (inactive).

With `CCOC(=O)N1CCN(C(=O)c2ccc(S(=O)(=O)c3ccc(C)cc3)c(NC(C)=O)c2)CC1`, the inhibition was 0.155% (inactive).

For `Cn1c2ccccc2c2c(C(=O)N3CCN(c4ccc(F)cc4)CC3)cn(C3CCCC3)c(=O)c21`, the inhibition was 4.51% (inactive).

Consider `COC(=O)Cn1c(=NC(=O)CSCC(=O)Nc2cc(C)on2)sc2ccccc21`, for which the inhibition is -5.38% (inactive).

`CC(=O)c1c(N2CCOCC2)nc(=S)n(Cc2ccccc2)c1C`: the inhibition was -2.31% (inactive).

Turning to `CCn1c(=O)cc(SCC(=O)NCc2ccc3c(c2)OCO3)c2ccccc21`, the inhibition is 1.53% (inactive).

On to `COCCCN(C(=O)Cn1ncc2c(=O)oc3ccc(C)cc3c21)C(C)c1ccncc1` (stereo unspecified), for which the inhibition is 1.95% (inactive).

For `COc1ccc(C(CC(=O)O)NC(=O)Cc2ccccc2)cc1` (stereo unspecified), the inhibition is -0.455% (inactive).

Turning to `CSc1ccc(Cl)c(C(=O)OCC(=O)N2CC(C)OC(C)C2)c1` (stereo unspecified), the inhibition is -10.2% (inactive).

Consider `Cc1ccc(SCCN2C(=O)NC(C)(C)C2=O)cc1`, for which the inhibition is 3.79% (inactive).

On to `CCN(CC)P(=O)(/C(Cl)=C\Nc1c(C)n(C)n(-c2ccccc2)c1=O)N(CC)CC`, for which the inhibition is -1.45% (inactive).

With `Cc1ccc(C(=O)NCC(=O)O)cc1S(=O)(=O)N1CCCCC1`, the inhibition was 1.96% (inactive).

Consider `Cc1ccc(C(=O)Nc2ccc3c(c2)OCO3)cc1S(=O)(=O)N1CCCCC1`, for which the inhibition was 62.7% (active).

For `O=C(CSc1nnnn1-c1ccc2c(c1)CCC2)Nc1ccc2c(c1)OCCO2`, the inhibition was 0.15% (inactive).

Consider `O=C(CSc1nnc(-c2ccco2)n1Cc1ccccc1)NC(=O)NCc1ccco1`, for which the inhibition is -0.985% (inactive).

As to `CC12COC3(C(=O)Nc4ccc(Cl)cn4)CC1CCC32C` (stereo unspecified), the inhibition is 2.24% (inactive).

Consider `C=CCOc1ccc(C2/C(=C(\O)c3c(C)[nH]c(C(=O)OC)c3C)C(=O)C(=O)N2CCN(C)C)cc1` (stereo unspecified), for which the inhibition is -5.12% (inactive).

As to `COc1cccc(C(CC(=O)NCCN2CCOCC2)NS(=O)(=O)c2ccc(C)cc2)c1OC` (stereo unspecified), the inhibition was -2.29% (inactive).

With `O=C(NCCN1C(=O)C2C3C=CC(C3)C2C1=O)Nc1ccccn1` (stereo unspecified), the inhibition is 7.59% (inactive).

In the case of `O=C(NCCSc1ccccc1)c1ccco1`, the inhibition was 5.3% (inactive).

In the case of `N#CCCn1ncc2ccccc21`, the inhibition was -3.63% (inactive).

As for `O=C(Cn1c(-c2ccc(Cl)cc2)noc1=O)N1CCN(c2ccccc2F)CC1`, the inhibition was -2.31% (inactive).

Consider `C=CCn1c(=N)n(CC(O)COc2ccc(OC)cc2)c2ccccc21` (stereo unspecified), for which the inhibition is 4.16% (inactive).

In the case of `O=c1cc(CO)oc(CN2CCC(Cc3ccccc3)CC2)c1O`, the inhibition is -2.05% (inactive).

`COc1ccc(OC)c(NC(=O)CSc2nc3cccnc3n2C)c1`: the inhibition is -8.48% (inactive).

On to `COc1nc(NCc2ccc(Cl)cc2)nc(OC)n1`, for which the inhibition is 6.46% (inactive).

In the case of `c1csc(-c2cn3c(n2)SCC3)c1`, the inhibition is 0.03% (inactive).

In the case of `O=C1NC(Nc2nc3ccccc3s2)(C(F)(F)F)C(=O)N1C1CCCCC1` (stereo unspecified), the inhibition is 1.35% (inactive).

Take `Cc1ccc2cccc(S(=O)(=O)N3CCN(c4ccccc4F)CC3)c2n1`: the inhibition is 2.15% (inactive).

In the case of `COC(=O)[C@H](CCSC)NC(=O)Nc1ccc(OC)cc1`, the inhibition is 1.64% (inactive).

For the compound `CCOc1c(N2CCCCC2)c(=O)c1=O`, the inhibition is -3.57% (inactive).

As to `CCC(=O)c1ccc(OCC(O)CN2CCN(c3cccc(C(F)(F)F)c3)CC2)cc1` (stereo unspecified), the inhibition was 2.81% (inactive).

For `CCOc1ccc2[nH]c(=O)c(CN(Cc3nnnn3Cc3ccccc3)CC3CCCO3)cc2c1` (stereo unspecified), the inhibition is 3.02% (inactive).

For the compound `CC1=C(C(N)=O)C(c2ccc3c(c2)OCO3)n2nc(-c3cccc(C)c3)nc2N1` (stereo unspecified), the inhibition is -4.66% (inactive).

As for `CC1Oc2ccccc2N(Cc2cccnc2)C1=O` (stereo unspecified), the inhibition was 4.41% (inactive).
